Source: PubChem BioAssay (National Center for Advancing Translational Sciences (NCATS))
15-hLO-2 inh: qHTS Assay for Inhibitors of 15-hLO-2 (15-human lipoxygenase 2). Polyunsaturated fatty acid lipoxygenase ALOX15B (Homo sapiens), O15296. purified 15hLO-2, xylenol orange hydroperoxide absorbance. Potency, µM (doses to about 57.1 µM), inactives show at the highest dose activity change, negative = inhibition, most hits filed as inhibitors. 110,000 tested, 0.56% active; also: potency is read from the fitted curve at half-maximal effect; nearly all actives have a fitted effect of over 60% in size
Target sequence (O15296 whole entry, looked up): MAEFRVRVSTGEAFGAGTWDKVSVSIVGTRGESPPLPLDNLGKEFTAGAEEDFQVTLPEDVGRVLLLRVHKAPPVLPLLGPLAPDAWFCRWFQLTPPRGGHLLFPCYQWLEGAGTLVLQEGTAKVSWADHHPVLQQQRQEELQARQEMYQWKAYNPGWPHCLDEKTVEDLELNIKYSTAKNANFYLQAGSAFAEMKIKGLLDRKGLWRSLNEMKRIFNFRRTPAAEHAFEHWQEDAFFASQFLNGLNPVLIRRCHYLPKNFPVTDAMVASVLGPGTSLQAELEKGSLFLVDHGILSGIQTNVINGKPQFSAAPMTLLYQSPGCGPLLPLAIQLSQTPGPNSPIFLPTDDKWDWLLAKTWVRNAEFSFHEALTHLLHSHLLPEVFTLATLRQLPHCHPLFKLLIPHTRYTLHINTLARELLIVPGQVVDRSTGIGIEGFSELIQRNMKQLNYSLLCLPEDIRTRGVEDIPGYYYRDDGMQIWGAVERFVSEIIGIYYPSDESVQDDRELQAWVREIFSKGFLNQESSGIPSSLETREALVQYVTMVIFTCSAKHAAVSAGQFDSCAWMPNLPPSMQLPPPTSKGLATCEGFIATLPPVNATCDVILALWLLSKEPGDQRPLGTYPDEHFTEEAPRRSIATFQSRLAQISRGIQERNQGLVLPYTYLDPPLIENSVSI
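Enzyme 50 nM, AA 45 uM, 25 mM Hepes pH 7.5 + 0.01% Triton X-100; cpd preinc 15 min RT, rxn 90 min RT; stop/detect with 200 uM XO + 300 uM Fe(II) in 50 mM H2SO4, 30 min; A573/A405.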
IMPase Li inh: qHTS Assay for Identifying the Cell-Membrane Permeable IMPase Inhibitors: Potentiation with Lithium | CHO-M1 cells, IP1 TR-FRET (IP-One), carbachol + lithium | Potency, µM (doses to about 59.4 µM), inactives show top-dose activity, negative = IMPase inhibition, most hits filed as inhibitors | 210,000 tested, 0.35% active;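 also: IP1 builds up when IMPase is blocked and the TR-FRET signal falls; potency is read from the fitted curve at half-maximal effect; plate controls were basal vehicle for no effect and high inhibitor control for full effect; nearly all actives have a fitted effect of over 50% in size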
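CHO cells stably expressing M1 receptor (2000/well) were cultured 16–30 h, then exposed to compounds with a small lithium addition for 30 min at 37C. IP1 was measured by TR-FRET competition; AC50 from Hill fits.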
PNC assembly inh: High Content Assay for Compounds that inhibit the Assembly of the Perinucleolar Compartment; PC3M PTB-GFP, PNC prevalence imaging, 16 h; stronger effect = lower value; activity change (PNC), negative = inhibition, % at 10 µM; 140,000 tested, 3.1% active; AID 2417, 2010;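 active = readout at or below -70, meaning at least 70% loss of cells showing the perinucleolar compartment, a nuclear body marking cancer cells; inconclusive = readout between -30 and a set limit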;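 also: plate controls were DMSO wells for no effect and camptothecin positive control wells for full effect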
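Read-out is percentage of cells bearing a perinucleolar compartment, from automated 20x imaging of fixed, Hoechst-stained PC3M PTB-GFP cells. Cells were seeded 4 h, then exposed 16 h to compound (23 nl of library stock) in duplicate plates.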
IMPase inh: qHTS Assay for Identifying the Cell-Membrane Permeable IMPase Inhibitors | Inositol monophosphatase 1 (Rattus norvegicus), P97697 | CHO-M1 cells, IP1 accumulation, HTRF TR-FRET ratio | inhibition (IP1 accumulation), % at 46.1 µM | 120,000 tested, under 10 active; active = well fitted curve in the direction sought with a large enough effect in the signal ratio, not every such curve was filed as active; inconclusive = small, poorly fitted or top-dose-only effect, or a change in a side signal; inactive = no such curve, though single readings can be large or run the other way; the % refers to the signal ratio;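 also: cells stimulated with carbachol in lithium chloride buffer; plate controls were DMSO basal wells for no effect and reference inhibitor wells for full effect; higher means more IMPase inhibition seen as more IP1 and lower FRET ratio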
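Measured: the HTRF emission ratio (665/620 nm) plus the 620 nm donor channel, each fitted to the Hill equation to give AC50. Cells were CHO-M1 given compounds up to 46 uM and a 30 min carbachol stimulation at 37C.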
HPGD block: qHTS Assay for Inhibitors of HPGD (15-Hydroxyprostaglandin Dehydrogenase); purified HPGD, NADH fluorescence kinetic, PGE2 substrate; AID 894, 2007; 15-hydroxyprostaglandin dehydrogenase [NAD(+)] (Homo sapiens), P15428; Potency, µM, inactives show top-dose activity change, negative = inhibition, usual class: inhibitors; 150,000 tested, 4.3% active; active = well fitted inhibition curve with a large enough effect, not every such curve was filed as active; inconclusive = small, poorly fitted or top-dose-only effect, or another doubt; inactive = no such curve, though single readings can be large or run the other way; also: potency is read from the fitted curve at half-maximal effect
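20 nM HPGD preincubated 15 min at room temperature with compound in 50 mM Tris-HCl pH 8, 0.01% Tween 20. Started with 1 mM NAD+ and 30 uM prostaglandin E2; NADH fluorescence (360/450 nm) read 5 times over 30-s intervals, last minus first.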
12-hLO inh: qHTS Assay for Inhibitors of 12-hLO (12-human lipoxygenase). Polyunsaturated fatty acid lipoxygenase ALOX12 (Homo sapiens), P18054. purified 12-hLO, xylenol orange hydroperoxide absorbance. 150,000 tested, 0.12% active. Potency, µM (titrated, usually from 57.1 µM), for inactives: at the highest dose activity change, negative = inhibition, usual class: inhibitors; also: potency is read from the fitted curve at half-maximal effect; nearly all actives have a fitted effect of over 55% in size
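Xylenol orange chromogenic assay: hydroperoxide from 12hLO oxidises Fe(II), giving red-shifted Fe(III)-XO absorbance. Conditions: 150 nM enzyme, 40 uM arachidonic acid, 25 mM Hepes pH 7.0, 0.01% Triton X-100, 30 min, room temperature.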
* marks the source's active call; other numbers are inactive results; [ ] = dose if it differs, or a comment. Hits are enriched below; roughly 5.3% of the tested compounds scored in any of these assays. Unless noted, calls follow the shape of the dose curve; as a rule, active = well fitted curve in the direction sought with a large enough effect; inconclusive = small, poorly fitted or top-dose-only effect, or another doubt; inactive = no such curve, though single readings can be large; an effect the other way counts as inactive or inconclusive. Unless noted, % is scaled to controls: 0 for no effect and ±100 for the full control effect.

`Cc1ccc(C(=O)NNC(=O)CSc2n[nH]c(-c3cccnc3)n2)cc1` gave IMPase Li inh -1.1%.
`Cc1ccc(C(=O)N2CCCC2)cc1S(=O)(=O)Nc1cccc(C)c1C` gave IMPase Li inh 5.8%.
O=C(OCc1nnc(-c2ccccc2)o1)c1ccc2ccccc2n1 was read as 15-hLO-2 inh -7.4%, IMPase Li inh 15.6%[38.3 µM], PNC assembly inh 2.5, IMPase inh 10.6, HPGD block 25.1µM* and 12-hLO inh -0.3%.
`NS(=O)(=O)c1ccc(NC(=S)NCc2ccccc2)cc1` gave IMPase Li inh -1.8%, PNC assembly inh -96.6*, IMPase inh 7.0, HPGD block 20µM* and 12-hLO inh -4.1%.
COc1ccc(CN2C3CCCC2CC(NC(=O)Nc2ccccc2)C3)cc1 (configuration not stated) was read as IMPase Li inh 13.3%, PNC assembly inh 118.2, IMPase inh 2.1, HPGD block -10.7% and 12-hLO inh -4.4%.
For CCn1cc(C(=O)Nc2ccc(C(=O)N3CCCC3)cc2)c(=O)c2ccc(C)nc21 the results were 15-hLO-2 inh -1.8%, IMPase Li inh -14.1%[38.3 µM], PNC assembly inh -6.1, IMPase inh -2.8, HPGD block 3.98µM* and 12-hLO inh 0.8%.
CC(C)(C)c1nc(SCC(=O)Nc2nc3c(s2)CCCC3)c2ccccc2n1 was read as IMPase Li inh 24.6%[38.3 µM], PNC assembly inh -94.8*, IMPase inh 11.9, HPGD block -7.9% and 12-hLO inh -3.5%.
Screening O=C(OCc1nnc(-c2ccccc2)o1)c1cc(S(=O)(=O)N2CCOCC2)c(Cl)cc1Cl returned 15-hLO-2 inh -6.9%, IMPase Li inh 30.3%[38.3 µM], PNC assembly inh inconclusive, IMPase inh 4.1, HPGD block 7.94µM* and 12-hLO inh 1.6%.
Screening CCCCOC(=O)C(C)Sc1n[nH]c(=O)[nH]c1=O (configuration not stated) returned IMPase Li inh -6.5%.
`CN(C)C(=O)CN(c1ccc2c(c1)OCO2)S(C)(=O)=O` gave 15-hLO-2 inh 13.2%, IMPase Li inh 17.9%[38.3 µM], PNC assembly inh -106.5*, IMPase inh 2.2, HPGD block -6.2% and 12-hLO inh 0.8%.
`Cc1nc(N2CCC(C)CC2)c2c(C)c(C(=O)O)sc2n1` gave 15-hLO-2 inh 4.1%, IMPase Li inh inconclusive, PNC assembly inh 11.1, IMPase inh inconclusive, HPGD block 20µM* and 12-hLO inh -5.2%.
CCn1ncc(Cl)c1C(=O)Nc1ccncc1 was read as 15-hLO-2 inh 2.3%, IMPase Li inh -1.9%[38.3 µM], PNC assembly inh -114.2*, IMPase inh 3.0, HPGD block -16.8% and 12-hLO inh 0.4%.
`S=C(Nc1ccccc1)Nc1nc2ccccc2n1CCOc1ccccc1` gave 15-hLO-2 inh inconclusive, IMPase Li inh 11.2%[38.3 µM], PNC assembly inh -10.4, IMPase inh 4.7, HPGD block -15.7% and 12-hLO inh 20µM*.
`COc1cc(/C=C2\SC(=S)NC2=O)ccc1OS(=O)(=O)c1ccccc1` gave IMPase Li inh 27.5%, PNC assembly inh inconclusive, HPGD block 8.91µM* and 12-hLO inh -28.9%.
Screening CCOC(=O)c1c(NC(=O)COc2ccccc2Br)sc2c1CCCCC2 returned IMPase inh 4.8.
Cn1nnnc1SCc1ccc(C(=O)Nc2ccccc2F)cc1 was read as 15-hLO-2 inh 1.7%, IMPase Li inh -8.3%[38.3 µM], PNC assembly inh -4.4, IMPase inh 14.5, HPGD block 15.8µM* and 12-hLO inh 2.0%.
`CC1CC(C)CN(C(=O)c2ccc(C#N)cc2)C1` (configuration not stated) gave IMPase Li inh -0.4%.
NC(=S)N/N=C\c1c[nH]c2ccccc12 was read as 15-hLO-2 inh -12.8%[11.4 µM], IMPase Li inh 1.2%, HPGD block -12.7% and 12-hLO inh 4.2%[11.4 µM].
Screening COc1cc(C)nc(N2CCCC(C(=O)Nc3cccc(Cl)c3C)C2)n1 (configuration not stated) returned 15-hLO-2 inh 3.6%, IMPase Li inh -3.1%[38.3 µM], PNC assembly inh -124.4*, IMPase inh inconclusive, HPGD block -11.4% and 12-hLO inh -5.4%.
Screening S=c1nc[nH]c2c1ncn2Cc1ccco1 returned 15-hLO-2 inh -1.3%[11.4 µM], IMPase Li inh 2.2%, HPGD block -18.0% and 12-hLO inh -1.1%[11.4 µM].
For COc1ccc(C2C(C(C)=O)=C(O)C(=O)N2c2cccnc2)c(OC)c1 (configuration not stated) the results were IMPase Li inh inconclusive, PNC assembly inh inconclusive, IMPase inh -6.4, HPGD block inconclusive and 12-hLO inh 4.7%.
For CC1CCN(c2c(NCC3CCC(C(=O)NCc4ccccc4)CC3)c(=O)c2=O)CC1 (configuration not stated) the results were IMPase Li inh 8.3%, PNC assembly inh inconclusive, HPGD block 17.8µM* and 12-hLO inh -2.3%.
Screening CCn1c(SCC(=O)NCc2ccco2)nc2ccccc2c1=O returned IMPase Li inh 4.0%.
Screening CC(C)C(=O)Nc1ccc(C(=O)c2ccccc2)cc1 returned IMPase Li inh 15.4%, PNC assembly inh inconclusive, IMPase inh 11.9, HPGD block 14.1µM* and 12-hLO inh -1.9%.
O=C1CCCN1CCC1CCN(C2CC(=O)N(c3ccc(F)cc3)C2=O)CC1 (configuration not stated) was read as 15-hLO-2 inh inconclusive, IMPase Li inh -13.7%[38.3 µM], PNC assembly inh -111.9*, IMPase inh 12.3, HPGD block -6.2% and 12-hLO inh -16.4%.
`O=C(c1cccs1)c1no[n+]([O-])c1C(=O)c1cccs1` gave 15-hLO-2 inh -20.5%, IMPase Li inh 17.4%[38.3 µM], PNC assembly inh 11.9, IMPase inh -5.9, HPGD block 12.6µM* and 12-hLO inh -17.6%.
